Source: PubChem BioAssay AID1259313 (Sanford-Burnham Center for Chemical Genomics, 2017)
The whole screen tested about 340,000 compounds, of which about 8,500 (2.5%) were called active. This is one part of a sample in which actives are shown more often than they occur.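 The calls were made as follows: active = melting temperature shift of at least 10% of the positive control shift, at one fixed dose; inactive = the rest.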

Each compound was assayed on Glutamate receptor ionotropic, NMDA 3A (GRIN3A) ligand-binding domain (assay: binders of NR3A ligand-binding domain, primary screen, biophysical, differential scanning fluorimetry, uHTS (AID 1259313)). Details: NR3A LBD differential scanning fluorimetry, at 25 µM, stronger effect = higher value, 0% = protein alone, 100% = glycine-bound protein.

Tm shift relative to glycine control, active:
COc1ccc(/C=C2/C(=O)OCc3cc(OC)c(OC)cc32)c(OC)c1 24.2%, CC(=O)c1c(Nc2ccccc2)sc(C(=O)c2ccccc2)c1C 13.4%, NS(=O)(=O)c1ccc(Nc2nc(-c3ccccc3)cs2)cc1 15.5%, O=C(CSc1nnc(COc2ccc(Cl)cc2)n1Cc1ccco1)N1CCNC1=O 14.1%, O=C(Nc1ccc(Cl)c(Cl)c1)N1CC=C(c2ccccc2)CC1 12.9%, Cc1cc(NCc2ccco2)n2c(nc3ccccc32)c1C#N 19.7%, COC(=O)c1sc(N)c(C(=O)OC)c1COC(=O)CNS(=O)(=O)c1ccc(C)cc1 13.2%, C#CCOCCOCCOCCNc1nc(N2CCN(C(=O)CCCCCCCCCCNC(=O)[C@H]([C@@H](C)CC)n3cc(CCCCN=C(N)N)nn3)CC2)nc(N2CCN(C(=O)CCCCCCCCCCNC(=O)[C@H](CO)n3cc(CCCSC)nn3)CC2)n1 17%, O=C(N[C@@H](Cc1c[nH]c2ccccc12)C(=O)O)OCC1c2ccccc2-c2ccccc21 19.5%

Tm shift relative to glycine control, inactive:
NC(=O)c1oc2ccccc2c1NC(=O)Cc1ccccc1 -1.3%, Cc1nc2ccccn2c(=O)c1NC(=O)c1cccs1 2.62%, COc1ccc(CN2CCN(Cc3ccc(OC)c(OC)c3OC)CC2)cc1 -0.74%, Cc1cc(C(=O)NNC(=S)NC(C)c2ccccc2)cs1 (stereo unspecified) -0.62%, O=C(CCn1nnc2ccccc2c1=O)N[C@@H](Cc1c[nH]c2ccccc12)C(=O)O -1.09%, CSc1nsc(SCC(=O)Nc2cc(C(=O)O)ccc2C)n1 1.25%, O=C(CN1C(=O)c2cccnc2Oc2ccc(Cl)cc21)NCCc1ccccc1 0.65%, Cc1cccc(NC(=O)Nc2ccc3c(c2)OCO3)n1 -1.41%, Cc1scc(C(=O)NNC(=S)NCC(C)C)c1C -0.09%, Cc1cccn2cc(-c3cccc(S(=O)(=O)N4CCCCC4)c3)nc12 5.23%, CN(CC(=O)Nc1ccc(Cl)cc1)CC(=O)Nc1cccc2ccccc12 -7.6%, COCc1c(C(=O)N/N=C\c2cccnc2)nnn1-c1nonc1N -1.82%, Cc1cc(C(=O)N/N=C/c2cc([N+](=O)[O-])cc(C)c2O)n[nH]1 -7.09%, CCCCNC(=O)CSc1nc2ccc(NC(=O)CSc3nnc(N)s3)cc2s1 1.91%, Cc1cc(=O)oc2cc(OC(C)C(=O)NCCc3ccc(S(N)(=O)=O)cc3)ccc12 (stereo unspecified) -2.25%, CC[C@@H](C)[C@H](NC(=O)CCc1c(C)c2cc3c4c(oc3c(C)c2oc1=O)CCCC4)C(=O)O 1.33%, O=C(COC(=O)c1ccc2ncsc2c1)Nc1ccc(Cl)cc1 -0.85%, COc1ccc(/C=N/Nc2ccccc2C(=O)O)cc1 -10.2%, COc1ccc(C(=O)N2CCCCC2C(=O)Nc2ccc(-n3nc(C)cc3C)cc2)o1 (stereo unspecified) 6.75%, O=C(COc1ccccc1F)NNC(=O)c1cc(Br)ccc1Cl 0.51%, CCN(C(=O)CSc1nnc(-c2ccc(OC(F)F)cc2)n1N)C1CCS(=O)(=O)C1 (stereo unspecified) 0.42%, COc1ccc(CCNC(=O)C(=O)Nc2ccc3nc4n(c(=O)c3c2)CCCCC4)cc1OC -0.47%, Cc1ccc(C(=O)N2CCN(S(=O)(=O)N3CCOCC3)CC2)cc1 -1.26%, COc1ccc2c(C)cc3nnnn3c2c1 1.26%, CC/C(=N\O)C(C)(C)/[N+]([O-])=C/c1ccc(Br)cc1 0.62%, O=C(COC(=O)CCc1c[nH]c(=O)[nH]1)Nc1ccccc1Cl 1.15%, O=C(Cn1c(-c2ccc(Cl)cc2)noc1=O)N1CCN(c2ccccc2F)CC1 -0.09%, COC(=O)C(C)Oc1ccc2c(c1)O/C(=C\c1cccc(Br)c1)C2=O (stereo unspecified) -2.66%, CC1CCN(c2ccc(-c3ccc(NC(=O)c4ccco4)cc3)nn2)CC1 5.6%, O=C(Nc1nnc(SCc2ccccc2Cl)s1)c1cccc([N+](=O)[O-])c1 -14.6%, O=C(Nc1ccc(Cl)cc1)/C(=C1\CCCN1)[N+](=O)[O-] -1.33%, CC(NC(=O)C(=O)N/N=C/c1ccc(Cl)cc1)c1ccccc1 (stereo unspecified) -8.19%, COc1cccc(NC(=O)CN(C)C(=O)Cc2ccc(Cl)cc2Cl)c1 -0.7%, O=C(CC(NS(=O)(=O)c1ccc(Cl)cc1)c1ccco1)NC1CCCC1 (stereo unspecified) -0.32%, CCOc1ccc2[nH]c3nc(SCC(=O)NC4CCCC4)nnc3c2c1 -4.45%, COc1cccc(NC(C)=[N+](C)CCNS(=O)(=O)c2ccc(Cl)cc2)c1 -3.14%, CC1Cc2ccccc2N1CC(=O)Nc1ccc2c(c1)OC(F)(F)O2 (stereo unspecified) -9.28%
